These results are taken from publication PMC7862700, “An all-to-all approach to the identification of sequence-specific readers for epigenetic DNA modifications on cytosine”.

Assay in all cases: DAPPL (digital affinity profiling via proximity ligation, sequencing); 10 mM Tris-HCl pH 7.5, 50 mM NaCl, 1 mM DTT, 4% glycerol, room temperature, 30 min; GST-TFs on glutathione beads, 16-mer random dsDNA library, 0.1% formaldehyde crosslink after washing; high values mean tight binding
In one assay the target is T1, FEV (Homo sapiens, UniProt Q99581 1-238).
T1 sequence: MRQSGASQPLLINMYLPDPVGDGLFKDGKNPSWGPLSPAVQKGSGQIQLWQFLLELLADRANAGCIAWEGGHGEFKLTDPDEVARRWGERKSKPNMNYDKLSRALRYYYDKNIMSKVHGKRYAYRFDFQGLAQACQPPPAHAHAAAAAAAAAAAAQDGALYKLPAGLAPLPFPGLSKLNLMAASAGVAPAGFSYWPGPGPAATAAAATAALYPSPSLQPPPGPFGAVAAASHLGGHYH
As to conditions: protein: recombinant; tags: N-terminal GST; dsDNA, one strand shown. The gist of the method: (§1)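 In yeast, human transcription factors were expressed with a GST fusion, then pulled down on glutathione beads and given DNA barcodes. Pooled with a tag-only sample, they were exposed to 200 nmole of a 16-mer random double-stranded DNA library (Tris/NaCl/DTT/glycerol buffer, room temperature, 30 min), washed, crosslinked with 0.1% formaldehyde, proximity-ligated using BsaI/T4 ligase for 1 h at 37 °C, PCR-amplified and read on an Illumina NextSeq500. Each hexamer's frequency of reads for a factor, divided by the matching frequency for the tag-only sample, gives the binding signal.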

In a further assay the target is ETV5 (Homo sapiens, UniProt P41161 1-510). Conditions: protein: recombinant; tags: N-terminal GST; dsDNA, one strand shown. In outline:
as §1

For another assay, the target named is HSF1 (Homo sapiens, UniProt Q00613 1-529). Conditions: protein: recombinant; tags: N-terminal GST; chain copies: 3; dsDNA, one strand shown. In outline: as §1
The target of another assay is T2, SPIC (Homo sapiens, UniProt Q8N5J4 1-248).
T2 sequence: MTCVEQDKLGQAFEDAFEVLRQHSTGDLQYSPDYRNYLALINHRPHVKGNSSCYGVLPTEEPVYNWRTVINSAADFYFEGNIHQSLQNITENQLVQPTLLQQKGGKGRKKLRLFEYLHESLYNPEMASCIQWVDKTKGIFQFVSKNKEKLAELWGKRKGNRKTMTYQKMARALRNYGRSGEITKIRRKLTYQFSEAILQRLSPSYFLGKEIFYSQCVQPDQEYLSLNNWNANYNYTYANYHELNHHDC
Conditions: protein: recombinant; tags: N-terminal GST; dsDNA, one strand shown. In outline: as §1

Another assay has as its target ELF4 (Homo sapiens, UniProt Q99607 1-663). Conditions: protein: recombinant; tags: N-terminal GST; dsDNA, one strand shown. The gist of the method: as §1
In the next assay the target is T3, ELK4 (Homo sapiens, UniProt P28324-2 1-405).
T3 sequence: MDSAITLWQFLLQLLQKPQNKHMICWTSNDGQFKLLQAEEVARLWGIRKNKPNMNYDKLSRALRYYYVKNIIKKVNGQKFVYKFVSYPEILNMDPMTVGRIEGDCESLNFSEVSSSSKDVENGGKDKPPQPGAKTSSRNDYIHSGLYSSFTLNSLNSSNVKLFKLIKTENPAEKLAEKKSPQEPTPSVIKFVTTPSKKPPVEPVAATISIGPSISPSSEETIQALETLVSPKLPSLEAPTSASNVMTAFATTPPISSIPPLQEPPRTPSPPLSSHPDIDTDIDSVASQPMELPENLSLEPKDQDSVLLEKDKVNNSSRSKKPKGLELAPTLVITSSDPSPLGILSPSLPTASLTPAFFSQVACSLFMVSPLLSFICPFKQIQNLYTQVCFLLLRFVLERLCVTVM
Conditions: protein: recombinant; tags: N-terminal GST; dsDNA, one strand shown. In outline:
as §1

For the next assay, the target named is T4, ETV2 (Homo sapiens, UniProt O00321 1-342).
T4 sequence: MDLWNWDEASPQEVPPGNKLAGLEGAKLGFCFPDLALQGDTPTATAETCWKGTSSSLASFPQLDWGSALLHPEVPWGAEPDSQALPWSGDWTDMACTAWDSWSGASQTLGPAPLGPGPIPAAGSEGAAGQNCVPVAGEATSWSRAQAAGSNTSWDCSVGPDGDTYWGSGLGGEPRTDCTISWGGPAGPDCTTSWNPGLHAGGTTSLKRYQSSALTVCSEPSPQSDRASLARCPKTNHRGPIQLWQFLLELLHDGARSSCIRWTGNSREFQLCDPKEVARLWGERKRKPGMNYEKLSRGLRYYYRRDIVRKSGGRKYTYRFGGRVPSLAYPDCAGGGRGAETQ
Conditions: protein: recombinant; tags: N-terminal GST; dsDNA, one strand shown. In outline: as §1

A further assay addresses T5, ELF3 (Homo sapiens, UniProt P78545 1-371).
T5 sequence: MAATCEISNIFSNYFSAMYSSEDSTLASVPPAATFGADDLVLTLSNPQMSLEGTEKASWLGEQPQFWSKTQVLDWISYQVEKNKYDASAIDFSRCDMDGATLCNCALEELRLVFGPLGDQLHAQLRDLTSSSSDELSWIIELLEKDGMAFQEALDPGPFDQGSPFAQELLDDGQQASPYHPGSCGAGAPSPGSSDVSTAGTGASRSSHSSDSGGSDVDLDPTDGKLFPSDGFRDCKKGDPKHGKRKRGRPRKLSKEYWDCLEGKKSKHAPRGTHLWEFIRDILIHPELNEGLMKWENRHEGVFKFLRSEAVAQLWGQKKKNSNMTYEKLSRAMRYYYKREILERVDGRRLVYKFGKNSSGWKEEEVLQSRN
Conditions: protein: recombinant; tags: N-terminal GST; dsDNA, one strand shown. In outline:
as §1

The next assay has as its target CRX (Homo sapiens, UniProt O43186 1-299). As to conditions: protein: recombinant; tags: N-terminal GST; dsDNA, one strand shown. The gist of the method:
as §1

In the next assay the target is ETV1 (Homo sapiens, UniProt P50549 1-477). Conditions: protein: recombinant; tags: N-terminal GST; dsDNA, one strand shown. In outline:
as §1

Another assay concerns the target T6, ERF (Homo sapiens, UniProt P50548 1-548).
T6 sequence: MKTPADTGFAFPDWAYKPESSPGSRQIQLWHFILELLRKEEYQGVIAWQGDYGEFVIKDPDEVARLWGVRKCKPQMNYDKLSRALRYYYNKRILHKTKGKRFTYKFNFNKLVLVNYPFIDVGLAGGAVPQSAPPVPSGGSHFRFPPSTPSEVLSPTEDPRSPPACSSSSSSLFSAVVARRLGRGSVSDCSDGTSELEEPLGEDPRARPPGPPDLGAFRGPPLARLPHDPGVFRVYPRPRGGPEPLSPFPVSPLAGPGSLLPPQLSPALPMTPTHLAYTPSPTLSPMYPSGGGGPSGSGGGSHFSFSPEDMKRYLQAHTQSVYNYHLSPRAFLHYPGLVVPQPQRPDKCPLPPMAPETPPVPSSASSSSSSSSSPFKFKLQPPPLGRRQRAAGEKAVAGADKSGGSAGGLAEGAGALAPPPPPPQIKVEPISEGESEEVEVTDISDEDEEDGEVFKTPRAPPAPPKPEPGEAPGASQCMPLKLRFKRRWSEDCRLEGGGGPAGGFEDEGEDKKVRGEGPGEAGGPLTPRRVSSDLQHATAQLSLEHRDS
Conditions: protein: recombinant; tags: N-terminal GST; dsDNA, one strand shown. In outline:
as §1

Another assay addresses T7, ETV3L (Homo sapiens, UniProt Q6ZN32 1-361).
T7 sequence: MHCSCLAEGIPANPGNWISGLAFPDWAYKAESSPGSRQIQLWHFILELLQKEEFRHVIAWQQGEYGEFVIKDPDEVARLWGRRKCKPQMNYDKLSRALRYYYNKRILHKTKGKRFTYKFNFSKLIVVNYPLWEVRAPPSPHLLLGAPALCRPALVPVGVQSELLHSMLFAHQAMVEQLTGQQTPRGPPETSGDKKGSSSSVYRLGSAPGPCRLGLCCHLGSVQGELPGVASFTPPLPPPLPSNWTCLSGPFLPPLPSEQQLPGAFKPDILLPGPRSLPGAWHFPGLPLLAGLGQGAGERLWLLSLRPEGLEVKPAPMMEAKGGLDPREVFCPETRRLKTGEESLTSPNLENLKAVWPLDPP
As to conditions: protein: recombinant; tags: N-terminal GST; dsDNA, one strand shown. The gist of the method:
as §1

The target of another assay is T8, ETS2 (Homo sapiens, UniProt P15036 1-469).
T8 sequence: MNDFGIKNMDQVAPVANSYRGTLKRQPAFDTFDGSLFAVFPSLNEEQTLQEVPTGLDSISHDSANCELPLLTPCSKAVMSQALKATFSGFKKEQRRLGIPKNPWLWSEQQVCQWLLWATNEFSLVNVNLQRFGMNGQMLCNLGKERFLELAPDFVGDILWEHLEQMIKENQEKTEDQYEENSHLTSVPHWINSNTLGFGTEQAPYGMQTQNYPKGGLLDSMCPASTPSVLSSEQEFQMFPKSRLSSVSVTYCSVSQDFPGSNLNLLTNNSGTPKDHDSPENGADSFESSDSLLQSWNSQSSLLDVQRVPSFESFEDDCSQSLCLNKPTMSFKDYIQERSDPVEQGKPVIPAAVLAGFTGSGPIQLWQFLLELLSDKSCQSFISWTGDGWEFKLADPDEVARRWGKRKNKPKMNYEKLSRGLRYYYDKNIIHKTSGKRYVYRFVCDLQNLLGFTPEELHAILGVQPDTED
Conditions: protein: recombinant; tags: N-terminal GST; dsDNA, one strand shown. In outline:
as §1

In a further assay the target is T9, SPDEF (Homo sapiens, UniProt O95238 1-335).
T9 sequence: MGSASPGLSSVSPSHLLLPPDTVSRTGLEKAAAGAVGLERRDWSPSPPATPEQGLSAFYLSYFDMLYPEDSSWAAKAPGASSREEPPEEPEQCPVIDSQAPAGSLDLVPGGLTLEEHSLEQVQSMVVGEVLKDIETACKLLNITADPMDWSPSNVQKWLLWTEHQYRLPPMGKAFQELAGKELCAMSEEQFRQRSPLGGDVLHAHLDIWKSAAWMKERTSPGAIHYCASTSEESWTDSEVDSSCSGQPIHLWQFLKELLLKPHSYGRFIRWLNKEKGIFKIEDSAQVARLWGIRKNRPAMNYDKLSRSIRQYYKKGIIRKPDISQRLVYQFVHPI
Conditions: protein: recombinant; tags: N-terminal GST; dsDNA, one strand shown. In outline:
as §1

The next assay deals with T10, ETV7 (Homo sapiens, UniProt Q9Y603 1-341).
T10 sequence: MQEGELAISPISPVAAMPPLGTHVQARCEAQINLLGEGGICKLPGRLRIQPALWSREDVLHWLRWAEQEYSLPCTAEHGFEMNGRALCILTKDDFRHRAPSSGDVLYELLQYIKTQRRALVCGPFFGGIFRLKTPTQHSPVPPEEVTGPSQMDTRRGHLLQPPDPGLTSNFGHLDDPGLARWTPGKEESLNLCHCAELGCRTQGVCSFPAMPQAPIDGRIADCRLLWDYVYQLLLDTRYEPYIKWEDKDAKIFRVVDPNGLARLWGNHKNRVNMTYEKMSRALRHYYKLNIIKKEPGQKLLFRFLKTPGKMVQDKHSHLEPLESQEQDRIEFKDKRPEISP
As to conditions: protein: recombinant; tags: N-terminal GST; dsDNA, one strand shown. In outline: as §1

A further assay deals with T11, ELF5 (Homo sapiens, UniProt Q9UKW6-2 1-255).
T11 sequence: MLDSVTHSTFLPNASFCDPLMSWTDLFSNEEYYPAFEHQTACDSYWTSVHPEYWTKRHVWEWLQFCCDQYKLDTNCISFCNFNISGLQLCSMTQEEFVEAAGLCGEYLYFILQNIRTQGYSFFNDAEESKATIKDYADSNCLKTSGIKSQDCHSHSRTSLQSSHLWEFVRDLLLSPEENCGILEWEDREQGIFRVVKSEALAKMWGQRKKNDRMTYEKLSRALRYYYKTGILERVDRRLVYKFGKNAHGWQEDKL
Conditions: protein: recombinant; tags: N-terminal GST; dsDNA, one strand shown. The gist of the method: as §1

A further assay deals with T12, ETV3 (Homo sapiens, UniProt P41162-2 1-143).
T12 sequence: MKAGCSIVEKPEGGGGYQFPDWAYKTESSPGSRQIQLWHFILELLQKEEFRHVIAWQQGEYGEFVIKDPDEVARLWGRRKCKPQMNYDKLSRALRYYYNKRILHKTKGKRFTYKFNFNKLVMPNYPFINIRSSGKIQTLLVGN
As to conditions: protein: recombinant; tags: N-terminal GST; dsDNA, one strand shown. The gist of the method: as §1

A further assay addresses ETV6 (Homo sapiens, UniProt P41212 1-452). Conditions: protein: recombinant; tags: N-terminal GST; dsDNA, one strand shown. The gist of the method:
as §1

CRX, sequence (O43186 whole entry): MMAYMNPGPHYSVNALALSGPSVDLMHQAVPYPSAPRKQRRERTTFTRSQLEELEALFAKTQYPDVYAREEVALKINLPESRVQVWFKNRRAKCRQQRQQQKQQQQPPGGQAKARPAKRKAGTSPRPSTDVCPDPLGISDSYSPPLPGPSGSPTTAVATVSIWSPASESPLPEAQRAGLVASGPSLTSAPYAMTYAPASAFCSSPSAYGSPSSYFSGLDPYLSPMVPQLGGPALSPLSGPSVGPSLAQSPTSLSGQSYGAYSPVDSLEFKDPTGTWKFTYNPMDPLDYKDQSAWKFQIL
ETV5, sequence (P41161 whole entry): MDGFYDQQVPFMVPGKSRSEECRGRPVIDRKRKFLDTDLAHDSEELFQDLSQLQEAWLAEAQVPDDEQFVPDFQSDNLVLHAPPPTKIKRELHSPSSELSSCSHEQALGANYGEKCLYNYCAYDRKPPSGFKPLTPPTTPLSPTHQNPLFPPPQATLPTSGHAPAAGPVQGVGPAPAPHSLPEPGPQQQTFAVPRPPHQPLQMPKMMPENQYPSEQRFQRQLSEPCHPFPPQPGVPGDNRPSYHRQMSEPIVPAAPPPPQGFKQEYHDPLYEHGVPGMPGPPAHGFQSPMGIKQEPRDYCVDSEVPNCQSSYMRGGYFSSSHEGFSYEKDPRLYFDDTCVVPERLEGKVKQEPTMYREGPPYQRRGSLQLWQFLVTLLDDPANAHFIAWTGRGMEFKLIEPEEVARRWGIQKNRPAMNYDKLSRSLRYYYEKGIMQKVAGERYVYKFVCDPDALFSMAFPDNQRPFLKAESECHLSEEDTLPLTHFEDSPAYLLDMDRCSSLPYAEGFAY
ETV1, sequence (P50549 whole entry): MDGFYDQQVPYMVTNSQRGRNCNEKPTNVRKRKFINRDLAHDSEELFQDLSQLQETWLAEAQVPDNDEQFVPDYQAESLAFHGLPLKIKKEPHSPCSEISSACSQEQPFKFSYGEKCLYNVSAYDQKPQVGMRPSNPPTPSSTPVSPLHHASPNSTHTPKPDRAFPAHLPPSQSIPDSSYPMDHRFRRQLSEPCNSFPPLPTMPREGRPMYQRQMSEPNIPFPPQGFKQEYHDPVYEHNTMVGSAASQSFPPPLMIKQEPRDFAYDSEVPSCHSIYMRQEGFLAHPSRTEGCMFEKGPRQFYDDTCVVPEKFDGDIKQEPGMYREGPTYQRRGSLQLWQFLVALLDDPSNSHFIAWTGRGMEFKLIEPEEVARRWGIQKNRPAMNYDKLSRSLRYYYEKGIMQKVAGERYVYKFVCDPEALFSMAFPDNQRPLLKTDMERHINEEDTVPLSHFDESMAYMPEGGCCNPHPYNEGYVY
HSF1, sequence (Q00613 whole entry): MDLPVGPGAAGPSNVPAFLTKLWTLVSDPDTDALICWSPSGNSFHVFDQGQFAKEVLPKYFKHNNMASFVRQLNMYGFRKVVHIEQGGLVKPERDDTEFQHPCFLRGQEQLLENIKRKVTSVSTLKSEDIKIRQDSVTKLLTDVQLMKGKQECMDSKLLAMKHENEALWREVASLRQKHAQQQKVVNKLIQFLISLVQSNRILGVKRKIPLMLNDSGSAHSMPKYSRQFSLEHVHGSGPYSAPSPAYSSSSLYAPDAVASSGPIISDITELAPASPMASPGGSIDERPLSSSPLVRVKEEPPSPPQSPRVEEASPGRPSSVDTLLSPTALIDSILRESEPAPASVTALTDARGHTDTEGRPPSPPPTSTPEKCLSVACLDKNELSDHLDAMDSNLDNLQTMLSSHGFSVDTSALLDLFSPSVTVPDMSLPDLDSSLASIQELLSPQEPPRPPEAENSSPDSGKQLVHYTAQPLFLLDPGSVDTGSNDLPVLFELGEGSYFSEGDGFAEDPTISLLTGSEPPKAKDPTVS
ELF4, sequence (Q99607 whole entry): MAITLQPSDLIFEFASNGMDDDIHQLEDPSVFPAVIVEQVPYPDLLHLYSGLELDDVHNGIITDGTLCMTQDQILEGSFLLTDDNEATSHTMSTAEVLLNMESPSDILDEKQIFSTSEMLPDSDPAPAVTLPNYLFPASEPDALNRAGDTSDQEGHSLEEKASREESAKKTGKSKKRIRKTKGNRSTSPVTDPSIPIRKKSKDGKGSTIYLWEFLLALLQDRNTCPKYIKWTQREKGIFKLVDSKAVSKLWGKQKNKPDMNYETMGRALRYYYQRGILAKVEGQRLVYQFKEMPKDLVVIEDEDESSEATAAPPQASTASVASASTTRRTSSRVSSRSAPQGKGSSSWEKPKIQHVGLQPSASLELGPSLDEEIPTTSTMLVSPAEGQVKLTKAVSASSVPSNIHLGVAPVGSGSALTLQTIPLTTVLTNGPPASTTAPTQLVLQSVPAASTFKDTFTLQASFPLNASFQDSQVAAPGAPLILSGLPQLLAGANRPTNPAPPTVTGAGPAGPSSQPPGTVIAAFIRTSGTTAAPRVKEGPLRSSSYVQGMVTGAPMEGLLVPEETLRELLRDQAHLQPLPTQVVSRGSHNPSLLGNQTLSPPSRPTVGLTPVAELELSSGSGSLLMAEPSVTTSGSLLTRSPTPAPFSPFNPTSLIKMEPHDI
ETV6, sequence (P41212 whole entry): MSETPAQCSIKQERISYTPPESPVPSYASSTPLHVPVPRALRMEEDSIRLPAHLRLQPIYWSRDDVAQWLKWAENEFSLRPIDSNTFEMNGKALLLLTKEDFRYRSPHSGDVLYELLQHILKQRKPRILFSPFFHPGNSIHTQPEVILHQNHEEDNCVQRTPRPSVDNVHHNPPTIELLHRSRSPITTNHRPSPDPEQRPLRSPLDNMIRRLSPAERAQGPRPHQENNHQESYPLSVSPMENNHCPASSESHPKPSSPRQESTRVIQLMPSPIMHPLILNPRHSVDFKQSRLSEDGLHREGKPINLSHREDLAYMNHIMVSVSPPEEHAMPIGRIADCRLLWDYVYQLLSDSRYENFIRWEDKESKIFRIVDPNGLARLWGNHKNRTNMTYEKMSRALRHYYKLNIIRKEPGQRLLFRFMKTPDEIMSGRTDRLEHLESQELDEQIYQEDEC

In the case of TCTTAT, the binding signal with FEV was 1.27 fold enrichment (6-mer frequency, TF over GST control); with ETV5, 1.26 fold enrichment (6-mer frequency, TF over GST control); in the assay with HSF1, 1.57 fold enrichment (6-mer frequency, TF over GST control); with SPIC, 1.3 fold enrichment (6-mer frequency, TF over GST control); with ELF4, 1.21 fold enrichment (6-mer frequency, TF over GST control); in the assay with ELK4 it was 1.3 fold enrichment (6-mer frequency, TF over GST control). Besides, the binding signal was 1.22 fold enrichment (6-mer frequency, TF over GST control) with ETV2; 1.36 fold enrichment (6-mer frequency, TF over GST control) with ELF3; 2.21 fold enrichment (6-mer frequency, TF over GST control) with CRX; 1.32 fold enrichment (6-mer frequency, TF over GST control) in the assay with ETV1; 1.24 fold enrichment (6-mer frequency, TF over GST control) with ERF; 1.29 fold enrichment (6-mer frequency, TF over GST control) with ETV3L. Further, the binding signal with ETS2 was 1.31 fold enrichment (6-mer frequency, TF over GST control); with SPDEF it was 1.24 fold enrichment (6-mer frequency, TF over GST control); in the assay with ETV7, 1.25 fold enrichment (6-mer frequency, TF over GST control); in the assay with ELF5, 1.29 fold enrichment (6-mer frequency, TF over GST control); in the assay with ETV3, 1.23 fold enrichment (6-mer frequency, TF over GST control); in the assay with ETV6 it was 1.3 fold enrichment (6-mer frequency, TF over GST control).
